From the supplement of paper PMC10681739

Legend:
ETS1 [1] = molecular target: T1, ETS1 (UniProt P14921); assay: ETS1 binding intensity (PBM fluorescence), ETS1 alone (arbitrary fluorescence units); higher = stronger binding; settings: ETS1 concentration 1 nM; RUNX1 concentration 0 nM
T1 sequence: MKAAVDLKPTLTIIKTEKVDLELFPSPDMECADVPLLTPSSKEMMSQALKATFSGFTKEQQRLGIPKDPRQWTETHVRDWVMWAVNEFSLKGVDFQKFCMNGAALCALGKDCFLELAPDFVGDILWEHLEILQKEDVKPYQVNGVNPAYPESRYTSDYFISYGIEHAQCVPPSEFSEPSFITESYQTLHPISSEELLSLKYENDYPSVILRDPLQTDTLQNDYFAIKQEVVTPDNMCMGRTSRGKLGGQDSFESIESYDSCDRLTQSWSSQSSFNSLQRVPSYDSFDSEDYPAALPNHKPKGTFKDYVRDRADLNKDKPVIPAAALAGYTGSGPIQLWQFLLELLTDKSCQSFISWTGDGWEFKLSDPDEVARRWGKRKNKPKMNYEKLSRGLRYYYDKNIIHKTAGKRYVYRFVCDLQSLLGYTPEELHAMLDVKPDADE

ETS1 [2] = molecular target: T1, ETS1; assay: ETS1 binding intensity (PBM fluorescence) in presence of RUNX1, normalised to ETS1-only experiment (arbitrary fluorescence units); higher = stronger binding; settings: ETS1 concentration 1 nM; RUNX1 concentration 25 nM

| Sequence | ETS1 binding intensity (ETS1 [1]) | ETS1 binding intensity (ETS1 [2]) |
| --- | --- | --- |
| TCCCCTGTCTTCCGGAGGCTGCGGCGCAGCGGCGCA | 403 | 519 |
| GTCCCCTCCCCAGGATGTGGCCACCCGCTAGAGCAT | 1030 | 1560 |
| CCCGGTGCACCGGATCCGACCACACCCTGGGTGGGC | 525 | 400 |
| CCATCCAGGAAGCTTATGGTGCGACCGCAGTGTGCC | 508 | 1880 |
| TCGGTGAAGGACGGAAGATGATAGCCACATTTCTTC | 512 | 485 |
| GGAGCGGCGGAAGGGAGCTTGCGGCGGGAGGCTGAA | 423 | 485 |
| GGAGCGACGGAAGCACCTGAAGCGGTCTTTCCCCGA | 514 | 349 |
| ACCAAACGTCACATCCGCGGTGCTGCTGTAATCCCA | 470 | 389 |
| GGAAAGCGGAAGAAAAAAGCAAGATGGGACCGCAAG | 445 | 928 |
| CAGTTCCAGGAAGCAGCCCCAAGCTTGTGGCCCTGA | 526 | 305 |
| CTGGAAACCATTTCCTTTGTGGCCATGAAACAATGG | 594 | 601 |
| GCGCAAGGCGCTTCCTCCCCCGCAGCGCGAGCCCCA | 477 | 435 |
| TAAACCCTGCTTCCTGTCCCTGCGCCCCACAAGGAG | 1290 | 1150 |
| TCAGTGCACTCGGATGTTGGCCGCAGTTGGGGTTAT | 453 | 422 |
| CGAGCTCGCAAGAGGAAACCGCGGCGCGGAGGCAGC | 681 | 1130 |
| TATCACGTTTCCTGCTGCTGCACCGCGACCTCAGCT | 513 | 492 |
| CCGAAGAGGAAGCTCCACAGGACCTCCGCGGTCAGC | 397 | 1000 |
| TGTTTGTTTCCGAAGATTAGCCAGCCTGCGGTAGAG | 437 | 605 |
| TGGGGTTTCCTGGGGAGAAACTTAGCCCTACCACAC | 527 | 485 |
| TGACTCACCTTCCTGTAGGTTGGTTTTCTGCATATC | 472 | 308 |
| GACAGGATACAAGAATTCCGCGGACTGCCGCAGTCG | 642 | 649 |
| TGGTCCACCCGGCGGAACTCGCGGTCCCGGCAGGCA | 520 | 397 |

| Sequence | ETS1 binding intensity (ETS1 [1]) | ETS1 binding intensity (ETS1 [2]) |
| --- | --- | --- |
| ATGCAGAAGCTACAGGAAGAAGCCGCAGGCCAAGCT | 844 | 1120 |
| CCTCCTCTTCCTCCCCACTCTGCACATGCGGCTGGG | 520 | 344 |
| AACAGATCCTTCCTGGCCCCCACTAGCCACAGGTTT | 490 | 421 |
| CCGGGAGGGACGGAGGATGTGTGGTTCTGTCTCCTT | 673 | 553 |
| TGCTTCCGGCGGGCGCTTGCTCCCCGCGGTCCGCAC | 657 | 762 |
| TTGCTAGAGGAAGCGCTGCCCCGGCAGCCGCAGCCA | 524 | 596 |
| TGCTTAGAACACGGAAACACTGAGGTTTTACTTTGA | 482 | 560 |
| GAGAATGAAGAGGAAATGTGGGGACAGACAGAACTG | 1060 | 1170 |
| AATATAGGAAGTGTCAGCTAGGGAACTCAACCACAA | 496 | 382 |
| GCTATCCCCGCCCCTTCCTGTGGGCTGGCGCCCGAT | 482 | 489 |
| TGCACTCCACTTCCCCTCGCCCGCAGTGAGCAGTCA | 426 | 450 |
| CTCCCACGCTCCCCTTCCGGCCCCGCAGCGCTGTGA | 804 | 746 |
| GCCTGAAGCAGAGGATGTGGCTTCTGGCCCTCCCCT | 1460 | 1800 |
| CCAGCCTCCCCTTTCCTGTCTGTGGCAGGAGCGTGC | 505 | 512 |
| GGCTTTTCCGGGATCCCTTTCGCCTCATCACCGCAG | 522 | 301 |
| GTGTTCAGACGGAAGCGTTATTCAGTGGTCAGAGCA | 741 | 1070 |
| GCGCCCCGTCCTTCCGCAGCCCAACCGCCTCTTCCC | 476 | 383 |
| ACAGTTTCCTTGCTGTGATGTCAGCCCCCGCCGCAG | 709 | 682 |
| GTACGCTCTTCACTTCCCGTACCCGCGCCCGGCAGG | 609 | 634 |
| CCTCCCGGCTTCCGTTCCTTGACCACCTCCTTCTCG | 560 | 501 |
| TGGGCACGGGAGGAAGAGGCTGGGTGGTAAACAGGA | 467 | 494 |
| CCGTGTCAGTGAGGATGTGGGCTGCCGGGCTGGGCG | 491 | 753 |

| Sequence | ETS1 binding intensity (ETS1 [1]) | ETS1 binding intensity (ETS1 [2]) |
| --- | --- | --- |
| ACACCACTCAGGAAGACAAAGCCACACCTCACACCG | 487 | 440 |
| ACGTCTTTATTTATCCTGTGGCTTCCCGACCCCCAC | 537 | 576 |
| TCGCTTCCTGCTCCACTTCTCGGCGCCCACATCTCC | 514 | 523 |
| GGGGCGCTGCGCAGGAAGCCGCAGTCCCTCTGCGGA | 930 | 1210 |
| TAAATAGGAAGTCAGAGTTTACTGCCGAACCCACAG | 616 | 523 |
| CTACATGTTTCACAGGAAGGTGGTCACCAGGAGGCA | 782 | 821 |
| CCCCGTTACGCCCATCCGGCTCCCGCATAGGGCGTC | 442 | 402 |
| TGAGCCCCAGCAAGGGGAAGTGGTTAACCCAGGGTC | 709 | 1960 |
| AGGCAGGGAAGTGGCGCAGAGGAGACCACAGGACAC | 563 | 803 |
| CTTGCTTGAGTCACAGGAAACCACTCAGAGGCTAAC | 2600 | 2860 |
| CCTGAGCGCCCGGAAGGAAGGCTGTGGTAGGTTGTC | 1270 | 1570 |
| TCTCTCTACGGAAGCTGGTAGGGCTGTGGGTGCTTC | 729 | 810 |
| TGGGGGCGGAAGCCTAAACCCCTCCCGCAGCCAGTC | 625 | 627 |
| GCAAACGGAAGAGAGGAACGAAGGCCGCAGAGCTTG | 486 | 481 |
| TAGGCCGGAAAGCACCACCGTCCTCCCGCAGGCCGC | 455 | 386 |
| GTCTTGTACCCTAGAGGATGTGGTAGCCCTAAATAA | 1060 | 2290 |
| CTGCAGACAGGAGGATGTGGGCTTGCGCGCAAACAG | 675 | 745 |
| GGAGGAAGGCAGGAAAGAAAGAGGTGGTTTCGGCAC | 605 | 762 |
| CCTGACTCTGGGTTTCCTCCCAGCCACAGACACCTG | 459 | 412 |
| CCACGCCCCCTCCTTCCGCTGCGGGAGATAGCCACT | 787 | 751 |
| AGCCAGGAAATCCGCACCTACACAGCCCAACCACAG | 582 | 435 |
| CTCAGCTCCGCGGAAGTTGCGGTAAGTGGAGCTTTG | 962 | 8730 |

| Sequence | ETS1 binding intensity (ETS1 [1]) | ETS1 binding intensity (ETS1 [2]) |
| --- | --- | --- |
| AAAGAGAAAGGAAACAAAGTATAGCACCACAGTGAG | 475 | 554 |
| GGGGCCCCGGATGCACTGAGCGGCTGCGGCGCGGCT | 613 | 642 |
| TAGCCATCGTGCAAAGGATGTGGTGAAGTCAGTCAG | 942 | 2620 |
| CCCGGACCGTTTCCGTGCTGTGGTCCCGGGTTCTGG | 443 | 412 |
| GAATGACAGGAAGATGATTAGTGATAGTGGGTTTGG | 740 | 880 |
| ATACCGGCGCATCCGGATTTTGAAGCCGCAGTGGAC | 728 | 774 |
| TGTTGCACATGTTCAGGATGTGGTAGACAGCTTTCA | 1410 | 3040 |
| TGCCGTTTCCGGGTCACCCAGGCAGCTTGTGGCGGC | 528 | 478 |
| TTACTTCTCAGGAAGCGCTGTGGGGCTGGGGTTGCT | 676 | 513 |
| GCCGTGAGAAACATCCTGCCTAACCACCTGACTACA | 618 | 678 |
| ACAGGAAGTCAGCTGAGTACCGAGCAAGCCGCATGC | 1770 | 2090 |
| AATGTAGGAAATTCCACTGCATAATTTGTGGTAGTG | 478 | 539 |
| GCCATGGCCACTTCCTGCTTGTAACCACAGCCCAGA | 4430 | 13200 |
| AGTGTAAACACGGAAGTGGCCGCAGGGGTGGGGGAT | 1820 | 2690 |
| TGCCTCTTCCTGTGGCTGGGCTGTATCTGACCACAC | 503 | 462 |
| GGAACGGAGGCGGAAGGGGCCCTGCGGCGACGACGT | 679 | 1070 |
| TAACTTGAACTTCCTTTTGACCACCTGTACGGTATA | 497 | 462 |
| CGGGGCATGCCGGACGCTGTGGTCCTGAAGGCCTGG | 536 | 423 |
| GCTGTTTCCTGCTGATAAAAACACCCCACAACTTCA | 449 | 510 |
| TTCTCTGATTTTCCTTCCGCTCCCACAGCCTCTCCC | 697 | 612 |
| AACACTATTTCCTTTCTTGCTGCCCACATTTTAACA | 520 | 447 |
| TGGCCAGGAAGCCACTCGATTGCCGGCGCCCGCAGC | 415 | 458 |

| Sequence | ETS1 binding intensity (ETS1 [1]) | ETS1 binding intensity (ETS1 [2]) |
| --- | --- | --- |
| GGGCCCCCGGAAAGAGCTTTGACCGCTCGAGCCTGC | 456 | 489 |
| TAAATACCTCACAGGAAATTTGAGGTTGGATGAGAT | 2010 | 2320 |
| CAGCTAGAGGAAGCGCTTCGCCCGCGAACCACAGGG | 375 | 705 |
| GGAGGAAGAGAGGAAACGGGGGCGGCCGCAGCTTCT | 836 | 1070 |
| GAGCACATTTCCTTTTGCTTCCAGATACCACAGTGA | 445 | 412 |
| TCCCGAGAGTGCGGCGGAAACCACGCGGCGCCGCCG | 1360 | 1570 |
| CTGGCTACAGGAAAAACAAAGTCAAACCACAGCACT | 473 | 929 |
| TCGCATAGCCGGGAAGCGCGGTGGAGGTTGTTGGGG | 428 | 473 |
| CCGGGCCTCCAGACGGAACTGTGGGCGAGGGGAGGG | 470 | 404 |
| TGTTTACTTCCTGGAGGCACTTTGGTTTTTCTTTCT | 490 | 325 |
| GCCTGCGCTCTTTCCGGTAGCCACAGCCTCGTCTAA | 1290 | 1220 |
| CCAACACGGATACAAAAAATATCTCTCTACCACACT | 476 | 531 |
| TTGAAAAGGAAGTTCATTTGTACTGAGGTGGTTTTA | 602 | 698 |
| GAAACTTCTCAAGGAAATAGCTGTGGTAAACAATAC | 725 | 1730 |
| CACCCAAGGATATGCTTTTTTTTGGCAAGCCACATC | 430 | 451 |
| TCCTAGCCATTTCCTATCCACCCTGTGGCTAATTTG | 437 | 476 |
| AGCGGCTTCCTGCTGGGCTTTTGCACTCCCCACAAC | 510 | 523 |
| TTGCGTCACGTCCGGCCTGCGAGTTACCGCCCACTC | 690 | 603 |
